These results are taken from PubChem BioAssay (NCATS).

Structures are written as SMILES. “And” between values parts separate entries of the source, which are not always exact repeats. Identical values can stand only once. Records with an inconclusive call do not appear. The source made the active and inactive calls. Unless noted, calls follow the shape of the dose curve; as a rule, active = well fitted curve in the direction sought with a large enough effect; inconclusive = small, poorly fitted or top-dose-only effect, or another doubt; inactive = no such curve, though single readings can be large; an effect the other way counts as inactive or inconclusive.

Assay [1] can be described thus: Cell Viability - LYMP1-002 - Assay at 16 hr (AID 948).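 Also: 0% = DMSO alone and full effect = 92 µM tetraoctylammonium bromide.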 The gist of the method: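 In this qHTS, lymphoblastoid LYMP1-002 cells (human) receive compounds for 16 hr at 37 C. Viability is taken from CellTiter-Glo ATP luminescence, and AC50 derives from standard Hill fits.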
Assay [2] in a line: MultiTox-Fluor Cytotoxicity Assay - LYMP1-002 - Dead Cells (AID 960).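 Also: 0% = DMSO and 100% = tetraoctylammonium bromide; nearly all actives have a fitted effect of over 60% in size.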 The gist of the method:
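Human lymphoblastoid LYMP1-002 cells, 2500/well, treated 16 h at 37 C; dead-cell protease cleavage of bis-AAF-R110 read by fluorescence (485/520); normalized to DMSO and 15 uM tetraoctylammonium bromide; AC50 from Hill fit.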

Assay [3] can be described thus: Cell Viability - LYMP2-009 (AID 968).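 Also: series mostly up to about 92 µM; 0% = DMSO alone and the full-kill end = tetraoctylammonium bromide at 92 µM; nearly all actives have a fitted effect of over 55% in size.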
Assay [4] is described as follows: Cell Viability - LYMP2-017 (AID 972). Also: series mostly up to about 92 µM; % is scaled to controls: 0 for no effect and ±100 for the full control effect; nearly all actives have a fitted effect of over 55% in size. In short, it runs like this:
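LYMP2-017 human lymphoblastoid cells (2500/well) settled 5 hr at 37 C, then exposed to compound 24 hr at 37 C in complete medium. Viability taken as intracellular ATP by CellTiter-Glo luminescence after 30 min at RT; AC50 from Hill fits.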

A short description of assay [5]: Cell Viability - LYMP2-002 (AID 977).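 Also: series mostly up to about 92 µM; compound exposure lasted 24 h at 37 °C; plate controls were DMSO only for no effect and 92 µM tetraoctylammonium bromide for full effect.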 In short, it runs like this:
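Cytotoxicity is scored as concentration-dependent loss of cellular ATP in a human lymphoblastoid line after 24 hr compound treatment at 37 C. AC50 is obtained by modelling concentration-response data with the Hill equation.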

Assay [6] can be described thus: Cell Viability - LYMP2-016 (AID 984). Also: % is scaled to controls: 0 for no effect and ±100 for the full control effect; nearly all actives have a fitted effect of over 55% in size. In short, it runs like this:
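Concentration-dependent ATP depletion measured in LYMP2-016 lymphoblastoid cells, 24 h, 37 C; luciferase-based luminescent detection; Hill-equation AC50.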

In assay [7] the target is Glucocorticoid receptor (Homo sapiens) (UniProt P04150). In words: qHTS assay for small molecule agonists of glucocorticoid receptor signaling (AID 588532; active = well fitted curve in the direction sought with a large enough effect in the signal ratio, with a control signal flat; the % refers to the signal ratio;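 also: 100% = dexamethasone at 0.1 µM and 0% = DMSO only wells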). As to conditions: HeLa MMTV-bla, beta-lactamase ratio, agonist, 18 h; stronger effect = higher value; percent of dexamethasone control, DMSO zero. The gist of the method: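 Using MMTV-bla HeLa cells in medium with 1% stripped FBS and 25 mM HEPES, compounds were titrated and incubated overnight-length (18 h). Beta-lactamase cleavage of CCF4 was quantified by dual-emission fluorescence.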

Assay [8] can be described thus: qHTS assay for small molecule antagonists of peroxisome proliferator-activated receptor delta signaling (AID 588535).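 Also: cells co-treated with a PPAR-delta agonist as stimulator during compound exposure.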 As to conditions: HEK293T PPARd-UAS-bla, beta-lactamase FRET ratio, 18 h; 460 nm channel. The gist of the method: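 HEK293T PPAR-delta-UAS-bla cells, 4000/well, 2% charcoal/dextran FBS; 5 h 37 C; cpd titration; 18 h 37 C; CCF4 2 h RT; FI 460/530 nm; Hill fit → IC50, efficacy.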

Assay [9] has as its target Vitamin D3 receptor (Homo sapiens) (UniProt P11473). In words: qHTS assay for small molecule agonists of vitamin D receptor signaling (AID 588543; calls by dose curve;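 also: 0% = DMSO basal and 100% = reference agonist control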). In short, it runs like this: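 Measured: β-lactamase reporter activity (CCF4, 405 nm excitation, 460/530 nm emission) in HEK293T VDR-UAS-bla cells after 16 h compound exposure at 37 °C. Normalization against 50 nM 1α,25-dihydroxyvitamin D3 and DMSO; Hill-fit EC50.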

Assay [10] deals with Retinoic acid receptor RXR-alpha (Homo sapiens) (UniProt P19793). Nature of the assay: qHTS assay for small molecule agonists of retinoid X receptor alpha signaling (AID 588544; calls by dose curve;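 also: 0% = DMSO basal wells and 100% = reference agonist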).
Assay [11] deals with Thyroid hormone receptor beta (Homo sapiens) (UniProt P10828). Nature of the assay: qHTS assay for small molecule agonists of thyroid hormone receptor beta signaling (AID 588545; calls by dose curve). The gist of the method:
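Cells (2500/well) were seeded, incubated 4 hrs at 37 C, dosed with a compound series, incubated 18 hrs, loaded with CCF4 dye for 2 hrs at RT, then read for fluorescence. Data were scaled between DMSO (0%) and 10 nM T3 (100%).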

Assay [12] shares this target. In words: qHTS assay for small molecule antagonists of thyroid hormone receptor beta signaling (AID 588547; active = well fitted inhibition curve with a large enough effect in the signal ratio, with a control signal flat, not every such curve was filed as active; the % refers to the signal ratio;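 also: cells stimulated with 0.4 nM T3 agonist during compound exposure; series mostly up to about 77 µM; % is scaled to controls: 0 for no effect and ±100 for the full control effect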). As to conditions: TR-UAS-bla HEK293, beta-lactamase ratio, antagonist mode, 18 h. The gist of the method:
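Inhibition of T3-driven (0.4nM final) beta-lactamase reporter activity was measured over 0.59 nM to 92 uM compound after 18 h at 37 C. The cells were GripTite HEK293 TR-UAS-bla in charcoal/dextran-stripped serum, with CCF4 ratio read-out and IC50 from Hill fits.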

The nature of assay [13]: qHTS assay for small molecule agonists of the antioxidant response element (ARE) signaling pathway (AID 651741; active = well fitted activation curve with a large enough effect in the signal ratio; the % refers to the signal ratio; also: potency is read from the fitted curve at half-maximal effect; as to activation: % of control where 0% means no effect). In short, it runs like this: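 Quantitative HTS in HepG2 cells stably expressing an ARE-beta-lactamase reporter; 16 h compound exposure at 37 C, followed by 2 h room-temperature incubation with LiveBLAzer B/G FRET substrate and fluorescence measurement.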
Assay [14] is described as follows: qHTS assay for small molecule disruptors of the mitochondrial membrane potential - 5 hr assay (AID 651755; calls by dose curve; also: % is scaled to controls: 0 for no effect and ±100 for the full control effect; nearly all actives have a fitted effect of over 40% in size). The gist of the method:
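HepG2, 2,000 cells/well, overnight attach; cpd or DMSO 5 hr, 37C/5% CO2; Mito-MPS 30 min 37C; fluor 490/535 + 540/590 nm.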

Assay [15] can be described thus: qHTS assay for environmental chemicals that activate the Aryl hydrocarbon Receptor (AhR) signaling pathway (AID 651777). Also: % of control where 0% means no effect; nearly all actives have a fitted effect of over 15% in size. The conditions noted are these: 1A2-DRE human hepatoma cells, luciferase, 24 h; activation: stronger effect = higher value. In short, it runs like this: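 AhR activation is scored as a rise in luciferase from a stable DRE–CYP1A2 promoter construct in human hepatoma cells. Treatment lasts 24 hr at 37 C; detection uses One-Glo after 30 min at room temperature.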

The target in assay [16] is Nuclear receptor ROR-gamma (Homo sapiens) (UniProt P51449). Nature of the assay: qHTS assay for small molecule antagonists of the retinoid-related orphan receptor gamma (ROR-gamma) signaling pathway (AID 651802). Also: nearly all actives have a fitted effect of over 60% in size. Also: potency is read from the fitted curve at half-maximal effect. In short, it runs like this: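 CHO cells with TET-inducible ROR-gamma and RORE-luciferase reporter, dosed then doxycycline-induced. After 16 h at 37C, One-Glo luminescence read; decreased signal indicates antagonism.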

Assay [17] is described as follows: qHTS assay for cell viability of HEK293 cells (AID 743288). Also: % is scaled to controls: 0 for no effect and ±100 for the full control effect; nearly all actives have a fitted effect of over 50% in size. The conditions noted are these: ATP luminescence (CellTiter-Glo), 18 h, stronger effect = lower value. The gist of the method: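 Luminescent ATP quantitation served as the viability read-out. Cells (parental HEK293, 2,000/well) received compounds after at least 5 h at 37 C and were exposed for 18 h before a 30 min room-temperature reagent step.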

Assay [18] deals with Retinoic acid receptor RXR-alpha (Homo sapiens) (UniProt P19793). In words: qHTS assay for small molecule antagonists of retinoid X receptor alpha signaling (AID 588546; active = well fitted inhibition curve with a large enough effect in the signal ratio, with a control signal flat, not every such curve was filed as active; the % refers to the signal ratio; also: % is scaled to controls: 0 for no effect and ±100 for the full control effect). As to conditions: HEK293T RXRa-UAS-bla, beta-lactamase ratio, antagonist mode. In short, it runs like this: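 Beta-lactamase reporter inhibition, read as CCF4 fluorescence ratio (ex 405, em 460/530 nm) after 2 h at RT. HEK293T UAS-bla cells, 2500/well, were stimulated with 9-cis-RA at 500 or 100 nM final alongside test compound for 18 h at 37 C.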

Assay [19] in a line: qHTS assay for small molecule activators of the nuclear factor-kappa B (NF-kB) signaling pathway (AID 651749; active = well fitted activation curve with a large enough effect in the signal ratio; the % refers to the signal ratio; also: series mostly up to about 77 µM; % of control where 0% means no effect). As to conditions: NF-kB-bla ME-180 cells, beta-lactamase FRET ratio, 16 h; stronger effect = higher value. In short, it runs like this: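 Readout: beta-lactamase reporter driven by an NF-kB response element, detected fluorescently as loss of FRET. Cells were the ME-180 line, treated 16 hr at 37C with pin-transferred compound.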

Vitamin D3 receptor (Homo sapiens), sequence (P11473 whole entry, looked up): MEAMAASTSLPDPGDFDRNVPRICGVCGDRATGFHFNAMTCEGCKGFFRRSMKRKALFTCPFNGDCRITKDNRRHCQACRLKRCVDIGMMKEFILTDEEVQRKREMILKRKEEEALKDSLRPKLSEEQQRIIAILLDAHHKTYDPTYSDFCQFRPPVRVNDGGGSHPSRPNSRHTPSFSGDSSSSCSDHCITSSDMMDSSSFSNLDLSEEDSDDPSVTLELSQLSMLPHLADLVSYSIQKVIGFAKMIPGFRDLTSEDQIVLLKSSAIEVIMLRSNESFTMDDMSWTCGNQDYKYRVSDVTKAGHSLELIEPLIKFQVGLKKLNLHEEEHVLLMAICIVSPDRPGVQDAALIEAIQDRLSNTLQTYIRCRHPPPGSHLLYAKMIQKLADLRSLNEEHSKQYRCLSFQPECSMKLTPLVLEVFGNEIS
Nuclear receptor ROR-gamma (Homo sapiens), sequence (P51449 whole entry, looked up): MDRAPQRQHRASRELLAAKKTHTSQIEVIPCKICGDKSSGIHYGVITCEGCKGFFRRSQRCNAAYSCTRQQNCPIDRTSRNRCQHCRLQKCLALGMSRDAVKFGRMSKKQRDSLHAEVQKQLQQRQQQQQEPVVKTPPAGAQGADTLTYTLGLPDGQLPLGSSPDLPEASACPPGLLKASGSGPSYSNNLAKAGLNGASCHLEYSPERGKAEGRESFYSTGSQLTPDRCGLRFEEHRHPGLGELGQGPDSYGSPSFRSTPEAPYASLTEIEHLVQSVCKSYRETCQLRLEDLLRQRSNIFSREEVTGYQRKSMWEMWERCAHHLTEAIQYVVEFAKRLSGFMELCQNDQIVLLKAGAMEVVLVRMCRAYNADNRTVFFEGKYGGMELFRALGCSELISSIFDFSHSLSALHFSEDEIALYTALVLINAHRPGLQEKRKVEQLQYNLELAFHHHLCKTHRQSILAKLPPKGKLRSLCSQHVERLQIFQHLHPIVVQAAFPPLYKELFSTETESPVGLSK
Thyroid hormone receptor beta (Homo sapiens), sequence (P10828 whole entry, looked up): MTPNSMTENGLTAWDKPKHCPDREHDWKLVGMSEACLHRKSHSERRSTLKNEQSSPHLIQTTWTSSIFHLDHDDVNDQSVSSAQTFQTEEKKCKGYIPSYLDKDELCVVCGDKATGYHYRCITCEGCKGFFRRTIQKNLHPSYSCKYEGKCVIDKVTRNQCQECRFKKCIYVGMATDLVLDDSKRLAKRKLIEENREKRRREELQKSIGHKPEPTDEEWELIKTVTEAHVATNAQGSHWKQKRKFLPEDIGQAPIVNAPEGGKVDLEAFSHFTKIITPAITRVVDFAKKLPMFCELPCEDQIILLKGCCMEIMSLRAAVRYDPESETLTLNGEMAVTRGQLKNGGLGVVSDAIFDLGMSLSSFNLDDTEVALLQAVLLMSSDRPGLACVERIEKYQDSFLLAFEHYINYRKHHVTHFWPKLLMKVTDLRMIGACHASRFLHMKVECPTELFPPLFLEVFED
Glucocorticoid receptor (Homo sapiens), sequence (P04150 whole entry, looked up): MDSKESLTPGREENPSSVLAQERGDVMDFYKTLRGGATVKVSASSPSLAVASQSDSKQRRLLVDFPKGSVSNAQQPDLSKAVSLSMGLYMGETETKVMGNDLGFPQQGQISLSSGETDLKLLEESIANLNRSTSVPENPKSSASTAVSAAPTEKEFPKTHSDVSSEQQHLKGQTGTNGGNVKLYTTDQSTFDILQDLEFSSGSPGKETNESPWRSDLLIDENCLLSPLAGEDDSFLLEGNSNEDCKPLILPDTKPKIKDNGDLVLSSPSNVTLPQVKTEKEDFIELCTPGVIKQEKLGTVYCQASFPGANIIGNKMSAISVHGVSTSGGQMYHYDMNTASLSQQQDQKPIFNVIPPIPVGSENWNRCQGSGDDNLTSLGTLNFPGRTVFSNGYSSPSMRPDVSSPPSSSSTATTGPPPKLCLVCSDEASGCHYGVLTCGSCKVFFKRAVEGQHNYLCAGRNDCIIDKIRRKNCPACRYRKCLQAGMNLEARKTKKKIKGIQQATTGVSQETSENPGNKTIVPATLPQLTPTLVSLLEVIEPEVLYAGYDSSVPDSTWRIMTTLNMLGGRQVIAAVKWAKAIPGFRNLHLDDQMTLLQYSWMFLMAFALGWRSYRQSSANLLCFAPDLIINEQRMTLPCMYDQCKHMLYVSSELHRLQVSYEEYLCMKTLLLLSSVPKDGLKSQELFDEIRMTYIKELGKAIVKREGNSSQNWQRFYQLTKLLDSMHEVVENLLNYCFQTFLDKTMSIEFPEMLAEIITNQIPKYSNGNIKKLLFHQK
Retinoic acid receptor RXR-alpha (Homo sapiens), sequence (P19793 whole entry, looked up): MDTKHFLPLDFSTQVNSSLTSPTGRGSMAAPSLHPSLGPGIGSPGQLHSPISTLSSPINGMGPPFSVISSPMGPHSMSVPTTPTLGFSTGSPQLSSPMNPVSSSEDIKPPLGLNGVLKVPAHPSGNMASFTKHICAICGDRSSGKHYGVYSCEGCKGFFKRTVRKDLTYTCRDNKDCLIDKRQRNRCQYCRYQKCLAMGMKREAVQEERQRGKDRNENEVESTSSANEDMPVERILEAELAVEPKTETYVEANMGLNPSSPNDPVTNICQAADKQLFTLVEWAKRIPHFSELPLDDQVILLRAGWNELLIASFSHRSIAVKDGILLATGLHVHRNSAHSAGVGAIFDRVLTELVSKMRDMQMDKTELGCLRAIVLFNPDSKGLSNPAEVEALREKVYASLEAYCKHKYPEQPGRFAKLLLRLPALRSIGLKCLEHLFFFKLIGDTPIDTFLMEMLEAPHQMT

`CCOP(=O)(OCC)OCC`: the molecule was called inactive in assay [1], in assay [9] and in assay [10]. Further, the Potency entry in assay [2], in assay [3], in assay [4], in assay [5], in assay [6] and in [11] was “inactive” throughout. Moreover, the Potency entry in assay [13], in assay [14] and in assay [16] was “inactive” each time. In addition, the activation is 4.27% (inactive) and 16.4% (inactive) in assay [7]; -0.171% (inactive) and -0.669% (inactive) in assay [15]. Also, the max response in assay [8] is 8.93% and -1.46%; in assay [17], 5.7% (inactive) and 3.95% (inactive). The activity change % (negative = inhibition) in [12] is -0.564% (inactive) and 12.2% (inactive).
`C=CC(=O)OCCO`: the result in assay [1], in assay [9] and in assay [10] was inactive. The Potency entry in assay [2], in assay [5], in [6], in assay [11] and in assay [14] was “inactive” in each case. The results for the activation in [7] and in [19] were 19.7% (inactive) and 0.11% (inactive), respectively. The max response was -1.31% in [8], 11.3% (inactive) in [18] and -1.05% (inactive) in [17]. The Potency in assay [13] is 37.6 µM (active).
With `CC(=O)[O-].CC(=O)[O-].CC(=O)[O-].[Cr+3]`, the molecule was classed as inactive in [1] and in assay [10]. The Potency entry in [3], in assay [4], in assay [5], in [11], in [13] and in assay [14] was “inactive” in each case. Besides, the max response in assay [18] was 18.8% (inactive); in assay [17] it was -3.81% (inactive). The activity change % (negative = inhibition) in assay [12] was 2.34% (inactive). The activation in [15] was -2.21% (inactive).
As to `CCOS(C)(=O)=O`, the call in assay [1], in [9] and in assay [10] was inactive. Besides, the Potency result in [2], in assay [3], in assay [4], in assay [5], in [6] and in assay [16] was “inactive” in each case. Also, the max response in assay [8] was -10.7%; in [18], -0.383% (inactive). The activity change % (negative = inhibition) in [12] is -1.09% (inactive). In addition, the activation is 0.8% (inactive) in [19] and 0.384% (inactive) in assay [15].
In the case of `O=[N+]([O-])c1cc(Cl)c(Cl)cc1Cl`, the Potency entry in assay [2], in assay [3], in [5], in [6], in assay [11] and in assay [14] was “inactive” in each case. For the same molecule, in [16], the Potency entry is “inactive”. In addition, the activation in assay [7] is -2.16% (inactive); in [15], -0.111% (inactive). Further, the max response was 5.75% in assay [8] and 7.08% (inactive) in [18]. The outcome in [9] and in assay [10] was inactive. Further, the activity change % (negative = inhibition) in assay [12] was 5.06% (inactive). Further, the Potency in assay [13] is 26.6 µM (active).
With `CCC[N+](=O)[O-]`, the call in assay [1], in assay [9] and in assay [10] was inactive. Further, the Potency entry in assay [2], in assay [4], in assay [5], in assay [14] and in assay [16] was “inactive” in each case. Also, the max response in assay [8] was -21.5%; in assay [17], 2.89% (inactive). Also, the activity change % (negative = inhibition) in [12] is -9.22% (inactive). Further, the activation is -0.704% (inactive) in assay [19] and 1.28% (inactive) in assay [15].
With `O=[N+]([O-])c1ccccc1CCl`, the molecule was called inactive in assay [1], in [9] and in assay [10]. Also, the Potency result in assay [2], in assay [5] and in assay [11] was “inactive” each time. In addition, the activation in assay [7] was 1.82% (inactive); in [19] it was 0.905% (inactive); in assay [15], -0.0678% (inactive). The max response was -16.6% in assay [8] and -4.02% (inactive) in assay [18]. Moreover, the activity change % (negative = inhibition) in assay [12] was 8.81% (inactive). Besides, the Potency in [16] was 42.2 µM (active).
As for `[O-][Cl+]O`, in assay [1], the outcome was inactive. Besides, the Potency result in assay [4], in assay [5], in assay [6], in assay [11], in [13] and in assay [14] was “inactive” throughout. The Potency result in assay [16] is “inactive”. The activation was 9.28% (inactive) in [7], -0.295% (inactive) in assay [19] and 0.878% (inactive) in [15]. Besides, the max response in [18] is 22.2% (inactive); in assay [17], -2.54% (inactive).
Consider `N#CCCCCC#N`, for which the outcome in assay [1], in [9] and in [10] was inactive. In addition, the Potency result in assay [3], in assay [4], in assay [5], in [6], in assay [11] and in assay [13] was “inactive” throughout. Moreover, the Potency result in assay [14] and in [16] was “inactive” in each case. The activation in [7] is -2.66% (inactive); in assay [15] it was 0.486% (inactive). Further, the max response in [18] is 12.5% (inactive); in assay [17], -18.9% (inactive). For the same molecule, the activity change % (negative = inhibition) in assay [12] is -18.7% (inactive).
On to `O=P(OCCCl)(OCCCl)OCCCl`, for which the molecule was classed as inactive in assay [1] and in assay [9]. Besides, the Potency entry in [2], in [3], in assay [6], in assay [11], in [13] and in assay [14] was “inactive” in each case. Moreover, the Potency result in [16] was “inactive”. Besides, the values for the max response in assay [8] and in assay [17] were 19.2% and -2.52% (inactive), respectively. The activity change % (negative = inhibition) in assay [12] is 2.42% (inactive). In addition, in assay [15], the activation was 0.332% (inactive).
